For orientation: inhibition means the change of the read-out against control, counted positive when it falls.

Structures are written as SMILES. Several values for one entry are separate records, joined by “and”; a condition that tells them apart may be missing. Identical values can stand only once. In all, about 360,000 compounds went through this assay and about 1,600 (0.44%) were called active.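 Rule for the calls: active = every replicate showing at least 50% inhibition; inconclusive = mean inhibition at least 50% but not in every replicate; inactive = the rest.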 What follows is part of a selection rich in actives, with near analogues and random picks from the rest. Some structures have more than one record in an assay (separate samples or runs), and their calls can disagree.

This passage reports inhibition results from PubChem BioAssay AID651710 (Broad Institute, 2012).

The target in the experiment is DNA repair protein RAD52 homolog (Homo sapiens) (UniProt P43351). Put plainly: blockers of RAD52 strand annealing activity – biochemical, FRET, single point, set 2, primary screen (AID 651710). The note with it: recombinant RAD52 DNA annealing, FRET fluorescence; at 18.7 µM; stronger effect = higher value.
Chain of DNA repair protein RAD52 homolog (Homo sapiens) (P43351 whole entry, looked up): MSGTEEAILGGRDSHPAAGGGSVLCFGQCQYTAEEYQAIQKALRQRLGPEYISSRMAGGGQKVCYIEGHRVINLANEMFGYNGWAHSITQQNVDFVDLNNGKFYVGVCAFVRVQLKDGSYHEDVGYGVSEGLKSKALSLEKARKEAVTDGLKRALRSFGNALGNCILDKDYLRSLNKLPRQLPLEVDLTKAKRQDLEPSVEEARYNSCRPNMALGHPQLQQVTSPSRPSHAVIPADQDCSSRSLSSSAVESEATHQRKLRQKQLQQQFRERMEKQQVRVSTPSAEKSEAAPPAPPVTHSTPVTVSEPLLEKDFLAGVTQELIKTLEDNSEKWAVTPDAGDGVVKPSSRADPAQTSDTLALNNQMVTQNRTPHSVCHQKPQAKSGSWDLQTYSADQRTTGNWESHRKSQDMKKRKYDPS
In the case of `O=C(C[C@H]1CC[C@H](NC(=O)c2ccc(F)cc2)[C@@H](CO)O1)NCCc1ccncc1`, the inhibition is 2.72% (inactive).

Regarding `Cc1cccc(-c2nc3ccc(C(=O)NCCN4CCN(C)CC4)cc3nc2-c2cccc(C)c2)c1`, the inhibition was 68% (active).

In the case of `Cc1cccc(NC(=O)NC2(C)CCS(=O)(=O)C2)c1` (configuration not stated), the inhibition is -1.1% (inactive).

Take `N#Cc1cccc(-c2ccc(C3[C@@H]4CN(C(=O)C5CCC5)C[C@H]3N4)cc2)c1` (some centres not stated): the inhibition is -9.39% (inactive) and 14.7% (inactive).

Consider `C=CCNC(=O)[C@H]1[C@@H]2C(=O)O[C@@H](c3ccccc3)[C@@H](c3ccccc3)N2[C@@H](c2ccccc2OCCO)[C@]12C(=O)N(C(=O)OCCOC)c1ccc(C#Cc3ccc(OC)cc3)cc12`, for which the inhibition was -0.136% (inactive).

Take `COc1ccc(NC(=O)Nc2cccc3c2O[C@H](CN(C)C(=O)Nc2ccc(F)cc2)[C@@H](C)CN([C@@H](C)CO)C3=O)cc1`: the inhibition is -2.48% (inactive).

Regarding `CCC1Oc2ccccc2N(CC(=O)NCCCN2CCN(CC)CC2)C1=O` (configuration not stated), the inhibition is -5.96% (inactive).

For `COc1ccc(NC(=O)Nc2ccc3c(c2)OC[C@@H](C)NC[C@@H](C)[C@H](OC)CN(C)C3=O)cc1`, the inhibition is -1.22% (inactive).

As for `Cc1ccc(C(=O)N/C(=C\c2ccc(F)cc2)C(=O)NCCN2CCOCC2)cc1`, the inhibition was -4.68% (inactive).

For the molecule `COc1cccc(CN2[C@H](CO)[C@@H]3c4ccccc4N(C(=O)c4ccncc4)C[C@@H]32)c1`, the inhibition is -8.72% (inactive).

`C[C@@H]1CCCCO[C@H](CN(C)Cc2ccc(C(F)(F)F)cc2)[C@H](C)CN([C@H](C)CO)C(=O)c2cc(NC(=O)Nc3ccc(F)cc3)ccc2O1`: the inhibition is -10% (inactive).

`C[C@@H]1CN([C@H](C)CO)C(=O)c2cccc(NC(=O)C3CCOCC3)c2O[C@H]1CN(C)S(=O)(=O)c1ccc(Cl)cc1`: the inhibition is -3.65% (inactive).

As to `COc1ccccc1-c1ccc2c(c1)O[C@@H](CN(C)CC1CCOCC1)[C@H](C)CN([C@@H](C)CO)S2(=O)=O`, the inhibition is 17% (inactive).

Take `C[C@H](CO)N1C[C@H](C)[C@@H](CN(C)Cc2ccc(Cl)c(Cl)c2)Oc2ccc(NS(=O)(=O)c3ccccc3)cc2C1=O`: the inhibition was -11.9% (inactive).

Consider `COc1cccc(S(=O)(=O)N2C[C@@H]3N[C@H](C2)C3c2ccc(-c3cccc(C(=O)N(C)C)c3)cc2)c1` (some centres not stated), for which the inhibition is 10.5% (inactive) and 16.9% (inactive).

With `CCOCCCNC(=S)Nc1ccc2nc(N3CCN(CC)CC3)cc(C)c2c1`, the inhibition is 61% (active).

`Cc1ccc(-c2ccc3c(c2)O[C@H](CN(C)C)[C@@H](C)CN([C@@H](C)CO)S3(=O)=O)cc1`: the inhibition was 19.5% (inactive).

For `OC[C@H]1[C@@H](c2ccc(/C=C/c3ccccc3)cc2)[C@H]2CN(Cc3cccnc3)CCCCN21`, the inhibition is 57.1% (active).

On to `C[C@@H]1CN([C@H](C)CO)C(=O)c2cc(-c3ccc(C#N)cc3)cnc2O[C@@H]1CN(C)C(=O)Nc1ccccc1`, for which the inhibition was 4.39% (inactive).

As for `c1ccc2cc3c(NCCN4CCOCC4)ccnc3cc2c1`, the inhibition is 79% (active).

Regarding `CN(Cc1ccccc1F)c1cc2c(c3c1ccn3C)C1CCC2O1` (configuration not stated), the inhibition is 61% (active).

Take `O=C(CN1CCOCC1)N[C@@H]1CC[C@H](CCNS(=O)(=O)c2ccccc2F)O[C@H]1CO`: the inhibition was -13.5% (inactive).

For the molecule `Cc1ccc(S(=O)(=O)N2C[C@H](O)COC[C@@H]3O[C@@H](CC(=O)NCC4CCCCC4)CC[C@H]32)cc1`, the inhibition is 37.6% (inactive).

Turning to `COCC(=O)N(C)C[C@H]1Oc2cc(C#C[C@@H](C)O)ccc2S(=O)(=O)N([C@@H](C)CO)C[C@@H]1C`, the inhibition is -1.74% (inactive).

Take `O=C(C[C@H]1CC[C@H](NC(=O)Nc2ccccc2F)[C@@H](CO)O1)NCc1ccccc1`: the inhibition was -8.56% (inactive).

Consider `COCCNC(=O)C[C@@H]1C[C@@H]2c3cc(NC(=O)Nc4ccc(C(F)(F)F)cc4)ccc3O[C@@H]2[C@@H](CO)O1`, for which the inhibition is 1.63% (inactive).

As for `CCN1CCN(CCNC(=O)c2ccc(/C=C3/Sc4ccccc4N(Cc4cccc(C)c4)C3=O)cc2)CC1`, the inhibition is 51.6% (active).

For the molecule `CC(=O)NCCn1c(SCC(=O)Nc2ccc(C)cc2)nc2ccccc2c1=O`, the inhibition is -11.4% (inactive).

In the case of `CN1CCN(CCCNC(=O)c2ccc(/C=C3\Oc4ccccc4N(Cc4ccc(Cl)cc4)C3=O)cc2)CC1`, the inhibition was 94.8% (active).

On to `Cc1ccc2nc(CN(C)C(=O)[C@@H](Cc3ccccc3)NC(=O)[C@H]3O[C@@H](n4ccc(=O)[nH]c4=O)[C@H](O)[C@@H]3O)[nH]c2c1`, for which the inhibition is 5.6% (inactive).

As for `O=C(C1CCCCC1)N1C[C@@H]2N[C@H](C1)C2c1ccc(-c2cccc(F)c2)cc1` (some centres not stated), the inhibition is 61% (active) and 30.9% (inactive).

In the case of `Cc1ccc(-c2ccc3c(c2)O[C@H](CN(C)C(=O)Nc2ccc(C(F)(F)F)cc2)[C@@H](C)CN([C@H](C)CO)S3(=O)=O)cc1`, the inhibition was -8.45% (inactive).

On to `CN(C)CC(=O)Nc1ccc2c(c1)[C@H]1C[C@H](CC(=O)NCc3ccccc3)O[C@@H](CO)[C@H]1O2`, for which the inhibition was -10.3% (inactive).

On to `Cc1oc2c(c1C(=O)N1CCOCC1)C(=O)c1ccccc1C2=O`, for which the inhibition was -120% (inactive).

`Nc1c(C(=O)OCC(=O)Nc2ccc(OC(F)F)cc2)[nH]c(=O)[nH]c1=O`: the inhibition was -4.75% (inactive).

`CCc1ccc(S(=O)(=O)NCC(O)COc2ccc(OC)cc2)cc1` (configuration not stated): the inhibition is -8.48% (inactive).

For the molecule `CCCn1c2ccccc2c2cnn(CC(=O)NCCCN3CCCCC3CC)c(=O)c21` (configuration not stated), the inhibition is 6.95% (inactive).

As for `C[C@H]1CCCCO[C@H](CN(C)S(=O)(=O)c2ccc(F)cc2)[C@@H](C)CN([C@@H](C)CO)C(=O)c2cc(NS(=O)(=O)c3cn(C)cn3)ccc2O1`, the inhibition is -9.68% (inactive).

Take `COc1ccc(NC(=O)C2C3CCC(O3)C2C(=O)O)cc1OC` (configuration not stated): the inhibition was 71.2% (active).

Take `COc1cccc(CNc2nc(NCc3ccccc3OC)nc3ccsc23)c1`: the inhibition is -11.5% (inactive).

As for `O=C(C[C@@H]1CC[C@@H]2[C@H](COC[C@@H](O)CN2S(=O)(=O)c2ccccc2)O1)NCC1CCCCC1`, the inhibition was 91% (active).

Turning to `C[C@@H]1CCCCO[C@H](CN(C)Cc2ccccc2)[C@@H](C)CN([C@H](C)CO)C(=O)c2cc(NS(=O)(=O)c3ccc(Cl)cc3)ccc2O1`, the inhibition is 35.2% (inactive) and -9.61% (inactive).
